Key:
Format in all cases: functional
Plasmodium falciparum [1] = experiment: GSK_TCMDC: Inhibition of Plasmodium falciparum 3D7 in whole red blood cells, using parasite LDH activity as an index of growth. Test compounds present at 2uM
Plasmodium falciparum [2] = experiment: GSK_TCMDC: Inhibition of Plasmodium falciparum Dd2 in whole red blood cells, using parasite LDH activity as an index of growth. Test compounds present at 2uM
HepG2 = experiment: GSK_TCMDC: Percent inhibition of human HepG2 cell line. Test compounds present at 10uM.

Row | SMILES | Inhibition (Plasmodium falciparum [1]) [%] | Inhibition (Plasmodium falciparum [2]) [%] | Inhibition (HepG2) [%]
1 | Fc1ccc(-c2cc(NCCCn3ccnc3)nc(-c3cccnc3)n2)cc1 | 99 | 70 | 11
2 | Cc1cc(N[C@@H](Cc2ccccc2)C(=O)NCCc2ccccc2)nc(NCCc2cccs2)n1.O=C(O)C(F)(F)F | 99 | 84 | 12
3 | CC(C)c1ncc(-c2ccncc2)c(C2CCC(CNC(=O)c3cccnc3)CC2)n1 (stereo not given) | 89 | 88 | 0
4 | O=C1OC(c2cc3ccccc3n2S(=O)(=O)c2ccccc2)(c2cc3ccccc3n2S(=O)(=O)c2ccccc2)c2ccccc21 | 95 | 78 | 1
5 | Cc1ccc(CN2CCN(Cc3cccc(NC(=O)c4ccc5ccccc5c4)c3)CC2)cc1C.O=C(O)C(F)(F)F | 89 | 23 | 62
6 | COCCCNc1nc2cc(OC)c(OC)cc2c2nc(-c3ccccc3)nn12 | 95 | 97 | 6
7 | Cl.O=C1COc2cc(Cl)c(CNC3CCN(CCc4ccnc5c(F)cc(F)cc45)CC3)nc2N1 | 98 | 49 | 96
8 | Cc1cccc2nc(-c3ccc(-c4ccc(NC(=O)Nc5cccc(C#N)c5)cc4)s3)[nH]c12 | 100 | 100 | 33
9 | Cc1c(-c2cccc(C(C)(C)NC3CCN(Cc4ccccc4)CC3)c2)cnc(N)c1C.Cl | 100 | 39 | 14
10 | Cl.O=S(=O)(Nc1cc2c(cc1O)CCN(C1CCC1)CC2)c1ccc(-c2ccc(F)cc2)cc1 | 100 | 99 | 16
11 | COc1ccc(CNC(=O)NC2CCN(c3ccnc(Nc4ccc(OC)cc4)n3)C2)cc1 (stereo not given) | 87 | 80 | 27
12 | CC(C)C[C@H](NC(=O)c1ccc(OCCN2CCOCC2)cc1)C(=O)N[C@H](/C=N/N1CCNC1=O)CCc1ccccc1 | 89 | 94 | 1
13 | CN1CCC(NCc2cccc(-c3ccc(S(=O)(=O)NCc4ccccc4)cc3)c2)CC1.O=C(O)C(F)(F)F | 100 | 93 | 61
14 | O=C(Nc1ccc2c(c1)CCC2)c1nc(N2CCN(c3ccncc3)CC2)ccc1Cl.O=C(O)C(F)(F)F | 100 | 97 | 55
15 | Cc1ccccc1C1CCN(C2CCC(NC(=O)C3=Cc4ccccc4OC3)CC2)CC1 (stereo not given) | 91 | 15 | 26
16 | COc1ccc(Nc2nc(NN=Cc3cc(Br)c(O)cc3O)nc(Nc3ccc([N+](=O)[O-])cc3)n2)cc1 | 97 | 23 | 30
17 | O=C1NC(C(=O)Nc2ccccc2)C(c2ccccc2)S1 (stereo not given) | 95 | 99 | 0
18 | CCCCCc1cnc2nc(N)nc(N)c2c1.O=S(=O)(O)CCO | 82 | 6 | 72
19 | COc1cc(NC(=O)NC(CCN2CCC3(CCc4ccccc43)CC2)c2ccc(Cl)c(Cl)c2)cc(OC)c1OC (stereo not given) | 90 | 66 | 66
20 | Cc1[nH]c(C)c(-c2ccc(-c3ccc(Cl)cc3)nc2)c(=O)c1Cl | 95 | 96 | 8

Row | SMILES | Inhibition (Plasmodium falciparum [1]) [%] | Inhibition (Plasmodium falciparum [2]) [%] | Inhibition (HepG2) [%]
21 | Clc1ccc(CNc2nc(NCCc3c[nH]cn3)nc(Nc3ccc4c(c3)OCO4)n2)cc1 | 84 | 6 | 8
22 | CO/C(=C\C=C\c1cc2cc(Cl)c(Cl)cc2[nH]1)C(=O)NCCCN1CCN(Cc2ccccc2)CC1 | 94 | 65 | 45
23 | CC(C)(CNC(=O)C1CCN(Cc2ccc(Cl)cc2)CC1)c1nc(-c2ccc(Cl)c(O)c2)c(-c2ccncc2)[nH]1.Cl | 100 | 83 | 36
24 | O=C(Nc1ccccc1)N(Cc1cccc(-c2cccc(CNCc3ccc4c(c3)OCO4)c2)c1)C1CCN(Cc2ccccc2)CC1.O=C(O)C(F)(F)F | 100 | 84 | 96
25 | CC(CN(C)C)C(=O)Nc1ccc(-c2ccc(-c3nc4cc(C(F)(F)F)ccc4[nH]3)cc2)cc1 (stereo not given) | 100 | 93 | 14
26 | O=C(Nc1ccc(Oc2cccnc2)cc1)C1CCN(Cc2cc(Cl)ccc2O)CC1 | 83 | 1 | 37
27 | O=C(NCCCCN1CCC(c2ccc3ccccc3c2)CC1)c1ccc(NC(=O)c2ccc(Cl)cc2)cc1 | 100 | 93 | 24
28 | CS(=O)(=O)c1ccc(CNCc2cccc(-c3cccc(-c4nc5cc(F)ccc5[nH]4)c3)c2)cc1.O=C(O)C(F)(F)F | 100 | 84 | 11
29 | CCOC(=O)c1ccc2[nH]c(-c3ccc(C(=O)NC4CCN(Cc5ccccc5)CC4)s3)nc2c1 | 100 | 95 | 32
30 | CC(C)COc1ccc(Cl)cc1Cc1nc(-c2nc3ccc(CN4CCCC4)cc3[nH]2)co1.Cl | 100 | 66 | 50
31 | Cl.c1ccc(-c2cc(NCCCCCCCCNc3cc(-c4ccccc4)nc4ccccc34)c3ccccc3n2)cc1 | 100 | 72 | 36
32 | COc1ccc(CNCc2cccc(-c3cccc(-c4nc5cccc(C)c5[nH]4)c3)c2)cc1.O=C(O)C(F)(F)F | 100 | 60 | 31
33 | CC(C)c1nc2c(N)nc(N)nc2nc1N | 84 | 0 | 64
34 | O=C(Nc1cccc2ccccc12)N1CCC(NS(=O)(=O)c2cccc(C(F)(F)F)c2)CC1 | 95 | 1 | 0
35 | CCNc1cc(C(=O)N[C@@H](Cc2ccccc2)[C@H](O)CNCCc2cccc(C(F)(F)F)c2)cc(N2CCCC2=O)c1.O=CO | 96 | 93 | 7
36 | Br.COc1ccc(OC)c2c1CCN(C)C2Cc1cccc2ccccc12 (stereo not given) | 91 | 79 | 13
37 | CN1CCCC(COc2cc3c(cc2Br)CCN3C(=O)Nc2ccc(-c3ccncc3)c(Cl)c2)C1 (stereo not given) | 100 | 96 | 99
38 | Br.CCCOC(=O)c1ccc(OCCCON2C(=N)N=C(N)NC2(C)C)cc1 | 95 | 97 | 61
39 | CCn1c(-c2nonc2N)nc2c(-c3cccc(NC(=O)Nc4cccc(C#N)c4)c3)ncc(OCCCN)c21.O=C(O)C(F)(F)F | 92 | 80 | 37
40 | O=C(NCCCNc1ccc2ccccc2n1)c1cc2c(Cl)cc(Cl)cc2[nH]1 | 100 | 100 | 40

Row | SMILES | Inhibition (Plasmodium falciparum [1]) [%] | Inhibition (Plasmodium falciparum [2]) [%] | Inhibition (HepG2) [%]
41 | Nc1n[nH]c(-c2ccccc2Nc2ccnc3cc(-c4nccs4)ccc23)n1 | 100 | 94 | 98
42 | COc1ccc(CNC2CCN(C)CC2)cc1-c1ccc(S(=O)(=O)NCCc2ccccn2)c(F)c1.O=C(O)C(F)(F)F | 100 | 55 | 3
43 | CS(=O)(=O)O.FC(F)(F)COc1ccc(CCNCCCCNCCc2ccc(OCC(F)(F)F)c3ccccc23)c2ccccc12 | 99 | 70 | 100
44 | CCC(NC(=O)c1ccccc1NC(=O)c1ccc(C)cc1)C(=O)OC (stereo not given) | 95 | 86 | 0
45 | Cl.N=C(NC1CC1)c1ccc2[nH]c(CCCCCc3nc4cc(C(=N)NC5CC5)ccc4[nH]3)nc2c1 | 89 | 72 | 0
46 | Cc1ccc(C)c(Sc2ccc(NC(=O)CN3CCN(C(=O)c4ccco4)CC3)cc2)c1 | 96 | 93 | 28
47 | CCCC(C)Nc1nc(C)cc(N[C@@H](Cc2ccccc2)C(=O)NCc2cccc(F)c2)n1.O=C(O)C(F)(F)F (stereo not given in full) | 100 | 75 | 9
48 | CN(C)CCNCc1ccc(-c2cccc(-c3nc4ccccc4[nH]3)c2)cc1.O=C(O)C(F)(F)F | 100 | 63 | 31
49 | Cc1ccc(-n2cc(CNCCc3nc(C)c[nH]3)c(-c3ccc(F)cc3)n2)cc1 | 86 | 12 | 15
50 | COc1ccc(-c2cnc3[nH]cc(-c4ccc(C(=O)O)cc4)c3c2)cn1.O=C(O)C(F)(F)F | 95 | 99 | 35
51 | CCN(CC)S(=O)(=O)c1ccc(C(=O)Oc2ccccc2N(Cc2ccc(OC)cc2)C2=NS(=O)(=O)c3ccccc32)cc1 | 98 | 63 | 0
52 | Nc1cccc(CNCc2ccc(-c3ccc(-c4nc5cc(F)ccc5[nH]4)s3)cc2)c1.O=C(O)C(F)(F)F | 100 | 93 | 12
53 | CC1CN(Cc2ccc(-c3ccc(-c4nc5cc(F)ccc5[nH]4)cc3)cc2)CC(C)O1.O=C(O)C(F)(F)F (stereo not given) | 96 | 93 | 40
54 | OC(CNc1ccnc(Nc2cccc(OCCCN3CCOCC3)c2)n1)c1ccccc1 (stereo not given) | 97 | 25 | 48
55 | O=C(NC12CC3CC(CC(C3)C1)C2)C(=O)c1c[nH]c2ccccc12 | 97 | 2 | 16
56 | Br.CCc1cccc(OCCCON2C(=N)N=C(N)NC2(C)C)c1 | 95 | 94 | 63
57 | CCNc1nc(OCC(F)(F)F)nc(N(c2ccccc2)c2ccccc2)n1 | 100 | 83 | 5
58 | CC(CN(C)C)C(=O)Nc1cccc(-c2ccc(-c3nc4cc(C(F)(F)F)ccc4[nH]3)cc2)c1 (stereo not given) | 99 | 97 | 26
59 | Nc1nc(N)c2c(ccc3c2ccn3Cc2cc3c(cc2Cl)OCO3)n1 | 95 | 94 | 58
60 | O=C(NC1CCN(c2ccnc3cc(Cl)ccc23)C1)c1ccccc1F.O=C(O)C(F)(F)F (stereo not given) | 100 | 71 | 8

Reference: ChEMBL document CHEMBL1157539, “Thousands of chemical starting points for antimalarial lead identification” (Nature, 2010)
